Source: PubChem BioAssay (NCATS)
Several values for one entry are separate records, joined by “and”; a condition that tells them apart may be missing. Equal entries are not always repeated. Results filed as inconclusive are left out. Entries that show only a call come without a potency. Activity calls are given as the source filed them. Calls follow the shape of the dose curve; as a rule, active = well fitted curve in the direction sought with a large enough effect; inconclusive = small, poorly fitted or top-dose-only effect, or another doubt; inactive = no such curve, though single readings can be large; an effect the other way counts as inactive or inconclusive.

Key:
[1] = qHTS of pediatric cancer cell lines to identify multiple opportunities for drug repurposing: Primary screen for SK-N-MC cells (AID 1347093); also: potency is read from the fitted curve at half-maximal effect
Procedure, shortened: (§1)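 Metabolically active cells were quantified by ATP-dependent luminescence (CellTiter-Glo, 15 min at room temperature) following 48 h treatment. Cells had been plated at 500-1,000 per well and settled for 5 h beforehand.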

[2] = qHTS of pediatric cancer cell lines to identify multiple opportunities for drug repurposing: Primary screen for NB-EBc1 cells (AID 1347095); also: potency is read from the fitted curve at half-maximal effect
Procedure, shortened: (§2)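 Cells plated at 500-1,000/well in growth medium, compounds added after 5 h. MIPE tested at 11 points (from 0.78 nM), NPC at 8 points (from 0.59 nM). CellTiter-Glo luminescence after 48 h; concentration-response curves from primary screen.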

[3] = qHTS of pediatric cancer cell lines to identify multiple opportunities for drug repurposing: Primary screen for U-2 OS cells (AID 1347096); also: nearly all actives have a fitted effect of over 50% in size; also: potency is read from the fitted curve at half-maximal effect
Procedure, shortened: (§3)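 Cells (500-1,000/well) in growth media were settled 5 h at 37 degrees C, then given compounds for 48 h. Viability was read as CellTiter-Glo luminescence. Primary runs used MIPE at 11 points (0.78 nM-46 µM) and NPC at 8 points (0.59 nM-46 µM); follow-ups used 11 points.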

[4] = qHTS of pediatric cancer cell lines to identify multiple opportunities for drug repurposing: Primary screen for Saos-2 cells (AID 1347097); also: nearly all actives have a fitted effect of over 40% in size; also: potency is read from the fitted curve at half-maximal effect
Procedure, shortened: as §2

[5] = qHTS of pediatric cancer cell lines to identify multiple opportunities for drug repurposing: Primary screen for SK-N-SH cells (AID 1347098); also: nearly all actives have a fitted effect of over 65% in size; also: potency is read from the fitted curve at half-maximal effect
Procedure, shortened: (§4)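 Cells (500-1,000/well) rested 5 h, then received compounds for 48 h; metabolically active cells were measured by CellTiter-Glo luminescence. Final concentrations spanned up to 46 µM (MIPE, 11-point) or 0.59 nM-46 µM (NPC, 8-point) in primary screens, 11-point in follow-ups.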

[6] = qHTS of pediatric cancer cell lines to identify multiple opportunities for drug repurposing: Primary screen for LAN-5 cells (AID 1347100); also: potency is read from the fitted curve at half-maximal effect
Procedure, shortened: as §3

[7] = qHTS of pediatric cancer cell lines to identify multiple opportunities for drug repurposing: Primary screen for OHS-50 cells (AID 1347103); also: nearly all actives have a fitted effect of over 40% in size; also: potency is read from the fitted curve at half-maximal effect
Procedure, shortened: as §4

[8] = qHTS of pediatric cancer cell lines to identify multiple opportunities for drug repurposing: Primary screen for RD cells (AID 1347104); also: nearly all actives have a fitted effect of over 55% in size; also: potency is read from the fitted curve at half-maximal effect
Procedure, shortened: as §2

[9] = qHTS of pediatric cancer cell lines to identify multiple opportunities for drug repurposing: Primary screen for control Hh wild type fibroblast cells (AID 1347106); also: nearly all actives have a fitted effect of over 55% in size; also: potency is read from the fitted curve at half-maximal effect
Procedure, shortened: as §3

[10] = qHTS of pediatric cancer cell lines to identify multiple opportunities for drug repurposing: Primary screen for Rh30 cells (AID 1347107); also: series mostly up to about 46 µM; nearly all actives have a fitted effect of over 75% in size
Procedure, shortened: as §3

[11] = qHTS of pediatric cancer cell lines to identify multiple opportunities for drug repurposing: Primary screen for Rh41 cells (AID 1347108); also: nearly all actives have a fitted effect of over 70% in size; also: potency is read from the fitted curve at half-maximal effect
Procedure, shortened: as §2

[12] = qHTS of pediatric cancer cell lines to identify multiple opportunities for drug repurposing: Confirmatory screen for A673 cells (AID 1347110);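 also: cells exposed to compound for 48 h before the viability read; nearly all actives have a fitted effect of over 65% in size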; also: potency is read from the fitted curve at half-maximal effect
Procedure, shortened: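 qHTS titration format: primary MIPE 0.78 nM-46 µM (11 pts), NPC 0.59 nM-46 µM; confirmation 11 pts. 48 h, CTG luminescence.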

[13] = qHTS of pediatric cancer cell lines to identify multiple opportunities for drug repurposing: Confirmatory screen for SK-N-MC cells (AID 1347111);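 also: cells exposed to compound for 48 h before the readout; nearly all actives have a fitted effect of over 70% in size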; also: potency is read from the fitted curve at half-maximal effect
Procedure, shortened: as §1

[14] = qHTS of pediatric cancer cell lines to identify multiple opportunities for drug repurposing: Primary screen for NB1643 cells (AID 1347099); also: nearly all actives have a fitted effect of over 50% in size; also: potency is read from the fitted curve at half-maximal effect
Procedure, shortened: as §2

[15] = qHTS of pediatric cancer cell lines to identify multiple opportunities for drug repurposing: Primary screen for BT-12 cells (AID 1347101); also: nearly all actives have a fitted effect of over 25% in size; also: potency is read from the fitted curve at half-maximal effect
Procedure, shortened: as §4

[16] = qHTS of pediatric cancer cell lines to identify multiple opportunities for drug repurposing: Primary screen for Rh18 cells (AID 1347102); also: nearly all actives have a fitted effect of over 65% in size; also: potency is read from the fitted curve at half-maximal effect
Procedure, shortened: as §3

[17] = qHTS of pediatric cancer cell lines to identify multiple opportunities for drug repurposing: Primary screen for MG 63 (6-TG R) cells (AID 1347105); also: nearly all actives have a fitted effect of over 50% in size; also: potency is read from the fitted curve at half-maximal effect
Procedure, shortened: as §2

[18] = qHTS of pediatric cancer cell lines to identify multiple opportunities for drug repurposing: Primary screen for BT-37 cells (AID 1347094); also: potency is read from the fitted curve at half-maximal effect
Procedure, shortened: as §2

[19] = qHTS of pediatric cancer cell lines to identify multiple opportunities for drug repurposing: Confirmatory screen for NB1643 cells (AID 1347109); also: nearly all actives have a fitted effect of over 45% in size; also: potency is read from the fitted curve at half-maximal effect
Procedure, shortened: as §3

[20] = qHTS of pediatric cancer cell lines to identify multiple opportunities for drug repurposing: Confirmatory screen for BT-12 cells (AID 1347112); also: nearly all actives have a fitted effect of over 55% in size; also: potency is read from the fitted curve at half-maximal effect
Procedure, shortened: as §3

SMILES	Potency [1]	Potency [2]	Potency [3]	Potency [4]	Potency [5]	Potency [6]	Potency [7]	Potency [8]	Potency [9]	outcome [10]	Potency [11]	Potency [12]	Potency [13]	Potency [14]	Potency [15]	Potency [16]	Potency [17]	Potency [18]	Potency [19]	Potency [20]
O=C(c1ccc(OCCN2CCCCC2)cc1)c1c(-c2ccc(O)cc2)sc2cc(O)ccc12	18.8 µM (active)	20.9 µM (active)	inactive	14.8 µM (active)	13.7 µM (active)	15 µM (active)	27.6 µM (active) and 24.3 µM (active)	23.7 µM (active) and 18.7 µM (active)	inactive	inactive	inactive	20.8 µM (active)	16.5 µM (active)							
Nc1c2c(nc3ccccc13)CCCC2	inactive	inactive	inactive	inactive	inactive	inactive	inactive	inactive	inactive	inactive	inactive			inactive	inactive	inactive	inactive			
O=C(C1CCCCC1)N1CC(=O)N2CCc3ccccc3C2C1 (stereo not drawn)	inactive	inactive	inactive	inactive	inactive	inactive	inactive	inactive	inactive	inactive	inactive			inactive	inactive	inactive	inactive			
CC(=O)OCC(CCn1cnc2cnc(N)nc21)COC(C)=O		inactive	inactive	inactive	inactive	inactive	inactive	inactive	inactive	inactive	inactive			inactive	inactive	inactive	inactive	inactive		
CC(C(=O)O)c1cccc(C(=O)c2ccccc2)c1 (stereo not drawn)		inactive	inactive	inactive	inactive	inactive	inactive		inactive	inactive	inactive				inactive	inactive		inactive		
Nc1ccn([C@H]2CC[C@@H](CO)O2)c(=O)n1		inactive	inactive	inactive	inactive	inactive	inactive	inactive	inactive	inactive	inactive			inactive	inactive	inactive	inactive	inactive		
Clc1ccc2nsnc2c1NC1=NCCN1		inactive	inactive	inactive	inactive	inactive	inactive	inactive	inactive	inactive	inactive		inactive	inactive	inactive	inactive	inactive	inactive	26.1 µM (active)	
O=C1c2c(O)ccc(O)c2C(=O)c2c(NCCNCCO)ccc(NCCNCCO)c21		74.3 nM (active) and 59.6 nM (active)	18.7 µM (active) and 10.6 µM (active)	1.66 µM (active) and 1.68 µM (active)	383 nM (active) and 486 nM (active)	0.0833 µM (active)	344 nM (active) and 49 nM (active)	4.69 µM (active) and 6.68 µM (active)	13.3 µM (active)		4.18 µM (active) and 9.44 µM (active)	0.147 µM (active)	0.208 µM (active)	469 nM (active) and 668 nM (active)	1.72 µM (active) and 490 nM (active)	2.09 µM (active) and 2.37 µM (active)	0.372 µM (active)	243 nM (active) and 38.9 nM (active)	0.369 µM (active)	1.85 µM (active)
COc1ccc(CCN(C)CCCC(C#N)(c2ccc(OC)c(OC)c2)C(C)C)cc1OC (stereo not drawn)		inactive	inactive	inactive	inactive	inactive	inactive	inactive	inactive	inactive	inactive			inactive	inactive	inactive		inactive		
CN(CCOc1ccc(NS(C)(=O)=O)cc1)CCc1ccc(NS(C)(=O)=O)cc1		inactive	inactive	inactive	inactive	inactive	inactive	inactive	inactive	inactive	inactive			inactive	inactive	inactive		inactive		
NCCS(=O)(=O)O		inactive	inactive	inactive	inactive	inactive	inactive	inactive	inactive	inactive	inactive			inactive	inactive	inactive	inactive			
CS(=O)(=O)Nc1ccc([N+](=O)[O-])cc1Oc1ccccc1		inactive	inactive	inactive	inactive		inactive	inactive	inactive	inactive	inactive	inactive			inactive	inactive		inactive	inactive	inactive
CN1CCC(=C2c3ccccc3CC(=O)c3sccc32)CC1		inactive	inactive	inactive	24.1 µM (active)	inactive			inactive	inactive	inactive			inactive	inactive	inactive		inactive		
CCOC(=O)Nc1ccc(NCc2ccc(F)cc2)nc1N		inactive	inactive	inactive	inactive	inactive	inactive	inactive	inactive	inactive	inactive			inactive	inactive	inactive		inactive		
CCc1cccc2c3c([nH]c12)C(CC)(CC(=O)O)OCC3 (stereo not drawn)		inactive	inactive	inactive	inactive	inactive	inactive	inactive	inactive	inactive	inactive			inactive	inactive	inactive	inactive	inactive		
NCCCCCC(=O)O		inactive	inactive	inactive	inactive	inactive	inactive	inactive	inactive	inactive	inactive			inactive	inactive	inactive	inactive			
Cc1cn([C@H]2C=C[C@@H](CO)O2)c(=O)[nH]c1=O		inactive	inactive	inactive	inactive	inactive	inactive	inactive	inactive	inactive	inactive			inactive	inactive	inactive		inactive		
CN(C)CCC=C1c2ccccc2C=Cc2ccccc21		inactive	inactive	29.6 µM (active)	27.3 µM (active)	inactive	27.6 µM (active)		inactive	inactive	inactive			inactive		inactive		inactive		
CN(C)c1nc(N(C)C)nc(N(C)C)n1		inactive	inactive	inactive	inactive	inactive	inactive	inactive	inactive	inactive	inactive			inactive	inactive	inactive	inactive			
CN1CCN(C2=Nc3cc(Cl)ccc3Nc3ccccc32)CC1		inactive	inactive	inactive	15.4 µM (active)	inactive			inactive	inactive	inactive			inactive	inactive	inactive	inactive	inactive		
CN(C)C(=N)N=C(N)N		inactive	inactive	inactive	inactive	inactive	inactive	inactive	inactive	inactive	inactive			inactive	inactive	inactive	inactive			
NS(=O)(=O)c1cc2c(cc1Cl)NCNS2(=O)=O		inactive	inactive	inactive	inactive	inactive	inactive	inactive	inactive	inactive	inactive			inactive	inactive	inactive	inactive	inactive		
CC12CC3CC(C)(C1)CC(N)(C3)C2		inactive	inactive	inactive	27.1 µM (active)	inactive			inactive	inactive					inactive	inactive		inactive		
COc1nc(C)nc(Cl)c1NC1=NCCN1		inactive	inactive	inactive	inactive	inactive	inactive	inactive	inactive	inactive	inactive			inactive	inactive	inactive	inactive	inactive		
COc1cc2nc(N(C)CCCNC(=O)C3CCCO3)nc(N)c2cc1OC (stereo not drawn)		inactive	inactive	inactive	inactive	inactive	inactive	inactive	inactive	inactive	inactive			inactive	inactive	inactive	inactive			
COc1ccc(C2CNC(=O)C2)cc1OC1CCCC1 (stereo not drawn)		inactive	inactive	inactive	inactive	inactive	inactive	inactive	inactive	inactive	inactive			inactive	inactive	inactive	inactive	inactive		
Cn1c(=O)c2[nH]cnc2n(C)c1=O		inactive	inactive	inactive	inactive	inactive	inactive	inactive	inactive	inactive	inactive			inactive	inactive	inactive	inactive			
CN(C)CCOC(c1ccccc1)c1ccccc1		inactive	inactive	inactive	inactive	inactive		inactive	inactive	inactive	inactive				inactive	inactive	inactive	inactive		
Cc1cn([C@H]2C[C@H](N=[N+]=[N-])[C@@H](CO)O2)c(=O)[nH]c1=O		inactive	inactive	inactive		inactive	inactive	inactive	inactive	inactive	inactive				inactive	inactive	inactive	inactive		
CC[N+](CC)(CC)CCOc1cccc(OCC[N+](CC)(CC)CC)c1OCC[N+](CC)(CC)CC		inactive	inactive	inactive	inactive	inactive	inactive	inactive	inactive	inactive	inactive			inactive	inactive	inactive	inactive	inactive		
